From PubChem BioAssay (NCATS) come the findings set out here.

Assay [1] addresses Glutathione peroxidase 1 (Homo sapiens) (UniProt P07203). Put plainly: Primary qHTS Assay for Inhibitors of Recombinant Selenoprotein Glutathione Peroxidase 1 (GPX1) (AID 1845191). For activity, negative = inhibition: % is set by controls: 0 for no effect and ±100 for the full control effect. Note: nearly all actives have a fitted effect of over 65% in size. In outline:
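GR-coupled readout: NADPH consumption tracked by fluorescence, ex 340/em 450 nm, at t=0 and after 15 min at RT. Final mix 10 nM GPX1, 1 mM GSH, 0.5 mM CHP, 0.5 mM NADPH, 100 nM GR, 0.01% BSA, following 30 min enzyme–compound preincubation.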

Assay [2] addresses Phospholipid hydroperoxide glutathione peroxidase GPX4 (Homo sapiens) (UniProt P36969). Put plainly: Primary qHTS Assay for Inhibitors of Recombinant Selenoprotein Glutathione Peroxidase 4 (GPX4) (AID 1845192). For activity change, negative = inhibition: series mostly up to about 50 µM; % is set by controls: 0 for no effect and ±100 for the full control effect. Note: nearly all actives have a fitted effect of over 65% in size. In outline:
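Steps: GPX4 plus compound, 30 min RT; add GR/GSH/NADPH master mix; start with cumene hydroperoxide; read 340/450 nm fluorescence at 0 and 15 min. Finals were 200 nM GPX4, 1 mM GSH, 0.5 mM CHP, 0.5 mM NADPH, 100 nM GR.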
In general terms: Quantitative high-throughput screening tests each substance at several concentrations.

Assay [3] has as its target Luciferin 4-monooxygenase (Photinus pyralis) (UniProt P08659). The assay can be described thus: Primary firefly luciferase (FLuc) qHTS assay for identification of artifact compounds. (AID 1845220).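 For activity change, negative = inhibition: series mostly up to about 54 µM; plate controls were DMSO vehicle for no effect and no enzyme for full effect.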 Note: nearly all actives have a fitted effect of over 60% in size. Note: potency is the fitted concentration of half-maximal effect. In a few lines:
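D-luciferin and ATP (10 uM each, final) in Tris acetate buffer pH 7.6 were incubated with compounds for 15 min at room temperature. The reaction was started with 10 nM Photinus pyralis luciferase and luminescence read after 5 min. Percent inhibition was fitted to a 4-parameter Hill equation.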

A short description of assay [4]: Primary fluorescence-based thiol-reactive (MSTI) qHTS assay for identification of artifact compounds. (AID 1845221).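 For activity change, negative = thiol reactive: series mostly up to about 54 µM; thiol-reactive compounds lower the probe fluorescence signal.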 Note: nearly all actives have a fitted effect of over 65% in size. Note: potency is the fitted concentration of half-maximal effect. In a few lines: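 MSTI probe at 4 uM final in 2% DMSO/PBS pH 7.4; compounds, 1 h at room temperature in dark. Fluorescence Ex/Em 525/598 nm, normalised to Acetyl-MSTI and MSTI, fitted to 4-parameter Hill.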
Assay [5] relates to Nanoluciferase (engineered Oplophorus gracilirostris luciferase). Put plainly: Primary Nanoluciferase (NLuc) qHTS assay for identification of artifact compounds. (AID 1845222).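 For activity, negative = inhibition: series mostly up to about 54 µM; 0% = DMSO and -100% = no enzyme.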 Note: potency is the fitted concentration of half-maximal effect. In a few lines:
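Diluted conditioned medium from NLuc-expressing S16 cells treated with compounds for 15 min at room temperature, then Nano-Glo substrate added; luminescence read after 5 min. Percent inhibition versus no-enzyme and DMSO controls fitted to 4-parameter Hill equation.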

Structures are written as SMILES. Values without a mark were called inactive. Records with an inconclusive call do not appear. Calls of active or inactive are those of the source. Calls come from the whole dose curve; as a rule, active = well fitted curve in the direction sought with a large enough effect; inconclusive = small, poorly fitted or top-dose-only effect, or another doubt; inactive = no such curve, though single readings can be large; an effect the other way counts as inactive or inconclusive.

Phospholipid hydroperoxide glutathione peroxidase GPX4 (Homo sapiens), sequence (P36969 whole entry, looked up): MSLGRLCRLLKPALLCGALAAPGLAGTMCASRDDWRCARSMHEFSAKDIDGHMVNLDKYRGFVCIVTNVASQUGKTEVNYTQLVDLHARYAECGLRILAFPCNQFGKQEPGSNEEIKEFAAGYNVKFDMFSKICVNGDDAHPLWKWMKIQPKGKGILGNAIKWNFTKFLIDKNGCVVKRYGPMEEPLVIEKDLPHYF
Glutathione peroxidase 1 (Homo sapiens), sequence (P07203 whole entry, looked up): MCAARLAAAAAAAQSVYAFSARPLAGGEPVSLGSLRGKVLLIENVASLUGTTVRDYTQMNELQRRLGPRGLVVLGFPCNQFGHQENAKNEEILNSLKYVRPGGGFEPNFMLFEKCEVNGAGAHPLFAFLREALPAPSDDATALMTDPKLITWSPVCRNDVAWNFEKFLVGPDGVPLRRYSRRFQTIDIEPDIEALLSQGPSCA

As for `FC(F)(F)c1ccc(/C=C/c2nc(COc3ccc(CCCCn4ccnn4)cc3)co2)cc1`, the Potency result in assay [1], in assay [2], in assay [3], in assay [4] and in assay [5] was “inactive” each time.
With `Cc1ccc(C(=O)Nc2ccc(CN3CCN(C)CC3)c(C(F)(F)F)c2)cc1C#Cc1cnc2[nH]ncc2c1`, the Potency result in assay [1], in assay [2], in assay [4] and in assay [5] was “inactive” each time. For the same molecule, the Potency in assay [3] is 23.9 µM (active).
In the case of `C=C1C(=O)O[C@@H]2C[C@H](C)C3=CC(=O)[C@H](O)[C@@]3(C)C[C@H]12`, the Potency entry in assay [1], in assay [2], in assay [3] and in assay [5] was “inactive” each time. For the same molecule, the Potency in assay [4] is 11.9 µM (active).
`CC(C)(C)NC(=O)[C@H]1CC[C@H]2[C@@H]3CC[C@H]4NC(=O)CC[C@]4(C)[C@H]3CC[C@]12C`: the Potency entry in assay [1], in assay [2], in assay [3], in assay [4] and in assay [5] was “inactive” each time.
In the case of `C/C=C(/C)C(=O)O[C@H]1[C@H](OC(=O)/C(C)=C\C)[C@@]23C(CC1(C)C)[C@]1(CCC4[C@@]5(C)CC[C@H](O[C@@H]6O[C@H](C(=O)O)[C@@H](O)[C@H](O[C@@H]7O[C@H](CO)[C@H](O)[C@H](O)[C@H]7O[C@@H]7O[C@@H](C)[C@H](O)[C@@H](O)[C@H]7O[C@@H]7OC[C@@H](O)[C@H](O)[C@H]7O)[C@H]6O[C@@H]6O[C@H](CO)[C@H](O)[C@H](O)[C@H]6O)C(C)(C)C5CC[C@@]4(C)[C@]1(C)C[C@H]2O)O[C@H]3O` (stereo not given in full), the activity, negative = inhibition in assay [1] was -2.94% [at 9.52 µM]; in assay [5], 3.76% [at 11.6 µM]. For the same molecule, the values for the activity change, negative = inhibition in assay [2] and in assay [3] were -2.35% [at 9.73 µM] and 4.78% [at 11.6 µM], respectively. Moreover, the activity change, negative = thiol reactive in assay [4] was 718% [at 11.5 µM].
For the molecule `C/C=C(\C)C(=O)O[C@@H]1[C@@H](C)[C@]2(O)[C@@H]3C=C(C)C(=O)[C@H]3CC(CO)=C[C@H]2C2C(C)(C)[C@@]21OC(=O)C(C)CC` (stereo not given in full), the Potency result in assay [1], in assay [2], in assay [3], in assay [4] and in assay [5] was “inactive” in each case.
Regarding `C=C1C(=O)O[C@@H]2[C@H]3C(C)=CC(=O)C3=C(C)[C@@H](OC(=O)/C(C)=C\C)[C@H](O)[C@@H]12`, the Potency entry in assay [1], in assay [2], in assay [3] and in assay [4] was “inactive” throughout. In assay [5], the Potency is 9.31 µM (active).
Take `CCC(C)C(=O)O[C@H]1[C@@H](OC(=O)c2ccoc2)C[C@](C)(O)[C@]23OC(C)(C)[C@H](C[C@H](OC(=O)c4ccoc4)[C@]12COC(C)=O)[C@H]3OC(C)=O` (stereo not given in full): the Potency entry in assay [1], in assay [2], in assay [3], in assay [4] and in assay [5] was “inactive” throughout.
With `O=C(NCCCCN1CCN(c2cccc(Cl)c2Cl)CC1)c1cc2ccccc2s1`, the Potency entry in assay [1], in assay [2], in assay [3], in assay [4] and in assay [5] was “inactive” in each case.
As for `O=C(c1ccccc1)c1c(O)cc(O)cc1O[C@@H]1O[C@H](CO)[C@@H](O)[C@H](O)[C@H]1O`, the Potency entry in assay [1], in assay [2], in assay [3] and in assay [5] was “inactive” each time. The Potency in assay [4] was 13.1 µM (active).
`COc1ccc(C2(CNC(=O)c3ccc(NC(=O)c4ccco4)cc3)CCOCC2)cc1`: the Potency result in assay [1], in assay [2], in assay [3], in assay [4] and in assay [5] was “inactive” in each case.
In the case of `CC(C)=CCCC1(C)C2CCC1(C)C(O)C2` (stereo not given), the Potency result in assay [1], in assay [2], in assay [3] and in assay [5] was “inactive” in each case. The Potency in assay [4] was 29.9 µM (active).
For `COc1cccc(CN(C(=O)CC(C)(C)C)[C@H]2C[C@H](C(=O)N3CCNCC3)N(Cc3ccc4c(c3)OCO4)C2)c1`, the Potency result in assay [1], in assay [2], in assay [3], in assay [4] and in assay [5] was “inactive” throughout.
With `C=C1C(=O)OC2/C=C(\CO)CC/C=C(\C=O)C(OC)C(OC(=O)C(C)CC)C12` (stereo not given), the Potency result in assay [1], in assay [2], in assay [3] and in assay [5] was “inactive” each time. The Potency in assay [4] is 4.12 µM (active).
In the case of `CCC(C)CNCC(=O)N1CCc2sccc2C1COc1cccc(C)c1` (stereo not given), the Potency entry in assay [1], in assay [2], in assay [3], in assay [4] and in assay [5] was “inactive” throughout.
`O=C(c1ccc(OC(F)F)c(C#Cc2ccccn2)c1)N1Cc2cccnc2C1`: the Potency entry in assay [1], in assay [2], in assay [3], in assay [4] and in assay [5] was “inactive” each time.
As to `Cn1cc(-c2ccc(F)c(C(F)(F)F)c2)nc1C1CCN(c2ncnc3[nH]ncc23)CC1`, the Potency result in assay [1], in assay [2], in assay [3], in assay [4] and in assay [5] was “inactive” throughout.
On to `COc1ccc(CCc2nc3cc(-c4c(C)noc4C)ccc3n2CC(C)N2CCOCC2)cc1Cl` (stereo not given), for which the Potency entry in assay [1], in assay [2], in assay [3], in assay [4] and in assay [5] was “inactive” each time.
Take `COc1c(C(O)CC(C)C)ccc2c1C(=O)OCc1cc(C)cc(O)c1O2` (stereo not given): the Potency result in assay [1], in assay [2], in assay [3], in assay [4] and in assay [5] was “inactive” each time.
